From PubChem BioAssay AID651744 (Broad Institute, 2012)
Hit rate of the full screen: of about 5,600 compounds, about 3,100 (55%) were called active. Roughly 3% stayed inconclusive and do not appear here.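 The calls were made as follows: active = mean loss of cell viability signal at or above a set limit, and enough replicates individually reaching it; inconclusive = meets only the mean limit or only the replicate share; inactive = meets neither condition.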 So high a share suggests a set chosen from earlier hits. A selection follows.

Test: NIH/3T3 fibroblast cytotoxicity, confirmation, cytotoxicity control, cell-based, cherry-pick, single point, set 2 (AID 651744);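 also: 0% = median of neutral control wells and 100% = median of positive control wells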
Settings: NIH/3T3 viability, CellTiter-Glo ATP luminescence, 90 h; at 24.9 µM; active compounds read high

SMILES	inhibition
O=C(C[C@H]1CC[C@@H]2[C@H](COC[C@H](O)CN2Cc2ccc(Oc3ccccc3)cc2)O1)N1CCN(c2ccccc2)CC1	104% (active)
CNC[C@H]1OCCCC[C@H](C)Oc2ccc(NC(=O)Nc3c(C)noc3C)cc2C(=O)N([C@H](C)CO)C[C@H]1C	11.5% (inactive)
CC(=O)N(C)C[C@H]1Oc2cc(C#CCN(C)C)ccc2S(=O)(=O)N([C@@H](C)CO)C[C@@H]1C	16.1% (inactive)
COc1ccc(-c2ccc([C@H]3[C@H]4CN(C(=O)c5ccc6c(c5)OCO6)CCCCN4[C@H]3CO)cc2)cc1	67.5% (active)
Cc1ccc(S(=O)(=O)Nc2ccc3c(c2)C(=O)N([C@@H](C)CO)C[C@@H](C)[C@H](CN(C)C(=O)Nc2cccc4ccccc24)OCCCC[C@H](C)O3)cc1	14.8% (inactive)
C[C@@H]1CN([C@H](C)CO)C(=O)c2cc(C#Cc3ccccn3)cnc2O[C@H]1CN(C)Cc1ccccc1	-11.5% (inactive)
CC(C)CC#Cc1ccc2c(c1)O[C@H](CN(C)C(=O)C1CC1)[C@@H](C)CN([C@@H](C)CO)S2(=O)=O	34.8% (active)
COc1ccc(NC(=O)N(C)C[C@@H]2Oc3c(NC(=O)NC4CCCCC4)cccc3C(=O)N([C@@H](C)CO)C[C@@H]2C)cc1	2.03% (inactive)
C[C@@H]1CCCCO[C@@H](CN(C)Cc2ccc(Cl)c(Cl)c2)[C@H](C)CN([C@H](C)CO)C(=O)c2cc(NC(=O)Nc3ccc(F)cc3)ccc2O1	1.24% (inactive)
O=S(=O)(Cc1ccccc1)N1CCCCN2[C@@H](CO)[C@H](c3ccc(-c4ccccc4)cc3)[C@@H]2C1	106% (active)
C[C@H](CO)N1C[C@H](C)[C@@H](CN(C)S(=O)(=O)c2ccc(F)cc2)Oc2cc(C3=CCCC3)ccc2S1(=O)=O	45.4% (active)
C[C@@H]1CCCCO[C@H](CN(C)Cc2ccc(C(F)(F)F)cc2)[C@H](C)CN([C@H](C)CO)C(=O)c2cc(NC(=O)Nc3ccc(F)cc3)ccc2O1	-19.7% (inactive)
CNC[C@@H]1Oc2cc(C#CCC3CCCC3)ccc2S(=O)(=O)N([C@H](C)CO)C[C@H]1C	105% (active)
O=C(NCC1CCCCC1)[C@H]1[C@H](CO)[C@H]2Cn3c(cccc3=O)[C@H]2N1C(=O)CC1CC1	2.76% (inactive)
C[C@@H]1CN([C@H](C)CO)S(=O)(=O)c2ccc(C#CCC3CCCC3)cc2O[C@H]1CN(C)C(=O)CC1CC1	103% (active)
C[C@@H]1CCCCO[C@H](CN(C)C(=O)NC2CCCCC2)[C@H](C)CN([C@H](C)CO)C(=O)c2cc(NS(=O)(=O)c3ccc(Cl)cc3)ccc2O1	-1.41% (inactive)
COCC(=O)N1CC[C@@H]2[C@@H](CO)Nc3ccc(-c4cccc(C#N)c4)cc3[C@@H]21	5.66% (inactive)
C[C@@H]1CCCCO[C@@H](CN(C)CC2CC2)[C@H](C)CN([C@H](C)CO)C(=O)c2cc(NC(=O)C3CCCCC3)ccc2O1	-28.9% (inactive)
Cc1ccccc1-c1ccc([C@@H]2[C@H](CO)N3CCCCN(S(=O)(=O)c4ccc(F)cc4)C[C@@H]23)cc1	102% (active)
C[C@@H]1CN([C@H](C)CO)C(=O)c2cc(NC(=O)Nc3ccc(F)cc3)ccc2O[C@@H](C)CCCCO[C@@H]1CN(C)CC1CCCCC1	102% (active)

SMILES	inhibition
C[C@@H]1CN([C@H](C)CO)C(=O)CCCn2nncc2CO[C@@H]1CN(C)Cc1ccc(C(=O)Nc2ccccc2N)cc1	9.3% (inactive)
O=C(C[C@@H]1C[C@H]2c3cc(NC(=O)C4CCC4)ccc3O[C@H]2[C@@H](CO)O1)NCc1ccc2c(c1)OCO2	-13.1% (inactive)
O=C(CN1CCOCC1)N1CCCCN2[C@@H](CO)[C@H](c3ccc(-c4ccccc4)cc3)[C@@H]2C1	6.88% (inactive)
COc1ccc(S(=O)(=O)N2CCCCN3[C@H](C2)[C@H](c2ccc(C#CCC(C)C)cc2)[C@@H]3CO)cc1	64.2% (active)
COCC(=O)N(C)C[C@@H]1Oc2ncc(C#Cc3ccccc3OC)cc2C(=O)N([C@@H](C)CO)C[C@H]1C	34.8% (active)
C[C@@H]1CN([C@@H](C)CO)S(=O)(=O)c2ccc(/C=C/c3ccccc3)cc2O[C@H]1CN(C)Cc1ccccc1	72.5% (active)
C[C@H]1CCCCO[C@H](CN(C)Cc2ccc(C(F)(F)F)cc2)[C@@H](C)CN([C@@H](C)CO)C(=O)c2cc(NC(=O)C3CCCCC3)ccc2O1	25.9% (active)
C[C@H](CO)N1C[C@H](C)[C@@H](CN(C)Cc2ccc(C(=O)Nc3ccccc3N)cc2)Oc2c(NC(=O)c3ccc(-c4nccs4)cc3)cccc2C1=O	42% (active)
C[C@@H]1CCCCO[C@H](CN(C)S(=O)(=O)c2ccc(Cl)cc2)[C@H](C)CN([C@@H](C)CO)C(=O)c2cc(NS(=O)(=O)c3cccs3)ccc2O1	-8.7% (inactive)
C[C@H](CO)N1C[C@H](C)[C@H](CN(C)C(=O)Nc2ccc3c(c2)OCO3)Oc2ncc(C#Cc3cccc(F)c3)cc2C1=O	103% (active)
OC[C@@H]1[C@H](c2ccc(C#Cc3ccccc3)cc2)[C@@H]2CN(Cc3cncnc3)CCCCN12	104% (active)
C[C@@H]1CCCCO[C@@H](CN(C)C(=O)Nc2ccc(F)cc2)[C@H](C)CN([C@H](C)CO)C(=O)c2cc(NC(=O)Nc3cccc4ccccc34)ccc2O1	-7.66% (inactive)
C[C@H]1CCCCO[C@@H](CN(C)C(=O)NC2CCCCC2)[C@@H](C)CN([C@@H](C)CO)C(=O)c2cc(NS(=O)(=O)c3ccc(Cl)cc3)ccc2O1	15.4% (inactive)
C[C@@H]1CN([C@@H](C)CO)C(=O)c2cc(NC(=O)Nc3cccc4ccccc34)ccc2O[C@H]1CN(C)Cc1ccc(Cl)c(Cl)c1	18.8% (inactive)
O=C(C1CCCC1)N1CCCCN2[C@@H](CO)[C@H](c3ccc(-c4cccc(F)c4)cc3)[C@@H]2C1	105% (active)
COCC#Cc1ccc([C@@H]2[C@H](CO)N3CCCCN(C(=O)CN(C)C)C[C@@H]23)cc1	-6.74% (inactive)
Cc1ccc(S(=O)(=O)N(C)C[C@@H]2Oc3c(NC(=O)c4nc5ccccc5s4)cccc3C(=O)N([C@H](C)CO)C[C@@H]2C)cc1	49% (active)
N#C[C@@H]1[C@@H](c2ccccc2)[C@@H](CO)N1C(=O)Cc1ccccc1	17% (inactive)
C[C@@H]1CN([C@H](C)CO)C(=O)c2cc(C#CC3CCCCC3)cnc2O[C@@H]1CN(C)C(=O)NC1CCCC1	75.6% (active)
O=S(=O)(Cc1ccccc1)N1CCCCN2[C@@H](CO)[C@@H](c3ccc(-c4ccc(F)cc4)cc3)[C@@H]2C1	105% (active)
